PTHR1 ag – activates the human parathyroid hormone receptor PTHR1; HEK293 GP2 PTHR1 cells, GloSensor cAMP luminescence, 1 h; Potency, µM (doses to about 115 µM), for the others: at the highest dose activation, hits mostly activators; hit rate 0.075% among 410,000; AID 743266; note: potency is the fitted concentration of half-maximal effect; nearly all actives have a fitted effect of over 55% in size
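HEK-293-derived GP2 cells expressing PTHR1 and a GloSensor cAMP reporter, 3,000/well, plated overnight, given luciferin plus IBMX (each 0.5 mM as added) for 1 h at 37 °C, then compound for 1 h at 37 °C. Luminescence was read after 15 min at room temperature.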
RGS4 inhibitor – blocks human RGS4-accelerated GTP hydrolysis; Potency, µM (doses to about 114 µM), inactives show at the highest dose activity change, negative = inhibition, hits mostly inhibitors; AID 504845; Transcreener GDP fluorescence polarization, RGS4-accelerated GTP hydrolysis; hit rate 0.039% among 390,000; note: potency is the fitted concentration of half-maximal effect; % is set by controls: 0 for no effect and ±100 for the full control effect; nearly all actives have a fitted effect of over 75% in size
Target sequence (P49798 whole entry, looked up): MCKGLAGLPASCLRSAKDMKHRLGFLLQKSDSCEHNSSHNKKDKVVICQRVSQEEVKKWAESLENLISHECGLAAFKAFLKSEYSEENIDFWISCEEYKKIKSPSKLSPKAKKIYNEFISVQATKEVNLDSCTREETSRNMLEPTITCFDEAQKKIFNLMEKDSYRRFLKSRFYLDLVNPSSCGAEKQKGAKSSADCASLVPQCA
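MLSMR compounds (23 nl, pin-transferred) preincubated 10 min at room temperature with a 500nM (2x) first reagent, then RGS4 at 900nM (2x) plus Transcreener GDP mix added; fluorescence polarization (620/688 nm) read before and after 90 min at 30 °C.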
DRD3 agonist – agonists of human D3 dopamine receptor; P35462; D3R DiscoveRx beta-arrestin cells, luminescence, 90 min; max activation, %; hit rate 0.58% among 410,000; in the data active = max activation above about 30%; note: 0% is about no effect
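Agonist mode: compounds and dopamine controls were applied to plated cells for 90 min at 37 degrees C after an overnight attachment at 1500 cells/well. Luminescent read-out followed 30 - 60 minutes at room temperature with DiscoveRx detection reagent.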
B2AR arrestin – beta2AR (human) beta-arrestin recruitment activity; P07550; beta-arrestin recruitment to beta2AR, cell-based reporter; Potency, µM (top dose mostly 46.1 µM), for inactives: at the highest dose activation, most hits filed as activators; hit rate 0.02% among 330,000; AID 492947;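 note: potency is the fitted concentration of half-maximal effect; 0% = DMSO controls and full agonism = EC100 isoproterenol or metaproterenol; nearly all actives have a fitted effect of over 65% in size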
BRCA1 expr up – activators of BRCA1 expression; hit rate 1.1% among 380,000; Potency, µM (doses to about 46.1 µM), inactives show at the top dose activation, usual class: activators; MCF7-BRCA1-FFLuc reporter, luminescence, 48 h; response scale: scaled: vehicle 0%, 10 µM genistein 100%; AID 624202; note: potency is the fitted concentration of half-maximal effect; nearly all actives have a fitted effect of over 80% in size
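Compounds are tested at multiple concentrations on MCF7 BRCA1-luciferase reporter cells seeded at 2000 per well; after 48 h, a single luminescence end-point is taken and curves fitted to the normalized data.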
D3 antag – D3 dopamine receptor (human) antagonism; hit rate 2.5% among 360,000; D3R cells, DiscoveRx beta-arrestin luminescence, antagonist mode; stronger effect = lower value; P35462; max response, negative = inhibition, %; in the data active = max response below about -50%; inconclusive = no clear call, values can overlap the other calls; note: % is set by controls: 0 for no effect and ±100 for the full control effect
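Cells expressing the human receptor were seeded at 1500 cells/well, incubated overnight at 37 degrees C in 5% CO2, then exposed to library compounds with dopamine controls for 90 minutes at 37 degrees C before luminescent detection.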
Starred values were filed as active, the others as inactive; i = inactive; ? = inconclusive; · = no result shown; [ ] = another dose, or the depositor's remark. Shown are actives, neighbours in structure and some others; about 3.7% of the full set was active somewhere. Unless noted, calls come from the whole dose curve; as a rule, active = well fitted curve in the direction sought with a large enough effect; inconclusive = small, poorly fitted or top-dose-only effect, or another doubt; inactive = no such curve, though single readings can be large; an effect the other way counts as inactive or inconclusive.

SMILES	PTHR1 ag	RGS4 inhibitor	DRD3 agonist	B2AR arrestin	BRCA1 expr up	D3 antag
CC(C)NC(=O)OC1CC2CC1[C@H]1CCCCN1C2=O (stereo not given in full)	-20%	·	1	·	12%	12
CC1CCCN(CCCNC(=O)c2cc3c(Cl)nc4ccccc4c3s2)C1 (stereo not given)	-21%	14%	-13	1%	39%	-65*
O=C(c1ccco1)c1n[nH]nc1-c1ccccc1	-19%[57.5 µM]	-18%	-2	0%	-11%	-70*
COc1ccc(CNC(=O)COC(=O)c2nc3nc(C)cc(C)n3n2)cc1	i	3%	5	0%	-3%	22
O=C(O)CNCC1COc2ccccc2O1 (stereo not given)	i	10%	0	0%	-1%	16
COc1ccc(-c2nc(C#N)c(NCCc3ccccc3)o2)cc1	i	1%	-2	3%	?	-16
O=[N+]([O-])c1ccc2nc(-c3ccncc3)[nH]c2c1	i	22%	5	0%	?	9
CCOC(=O)NC(=O)/C(C#N)=C\Nc1ccc(Cl)cc1Cl	-15%	9%	-1	0%	13µM*	0
O=C(O)c1ccc(NC2(C(=O)O)CCCC2)cc1	5%	-21%	2	·	2%	3
CCOC(=O)N1CCC(NC(=O)CCC(=O)N2CCOc3ccc(C)cc32)CC1	i	-36%	0	0%	-11%	4
CCCCn1nnnc1C(c1cc2ccccc2o1)N1CCOCC1 (stereo not given)	-20%	·	7	·	2%	4
CCOc1ccc(C(=O)OCC(=O)NC2CCCC2)cc1OCC	-21%	13%	15	-1%	20%	16
O=c1oc2ccccc2cc1-c1nc(-c2ccccc2)no1	-3%[57.5 µM]	-32%	3	0%	13µM*	-10
CCOC(=O)c1c(-c2ccccc2)c2cc(OC)ccc2n1CCCN(C)C	-14%	-19%	-21	0%	-15%	-72*
CCOc1ccccc1NC(=O)CCSc1nc2n[nH]c(C)c2c(=N)n1-c1ccccc1Cl	i	8%	30*	-1%	-20%	26
c1ccc2c(c1)CCN(CCCNc1nc3ccccc3n3cnnc13)C2	i	-24%	-20	0%	-3%	-109*
CCCNC(=O)C1(C)CCCN(C(=O)c2ccccc2OC(F)(F)F)C1 (stereo not given)	-9%	·	-5	·	14%	-24
CCOc1ccc(CCNC(=O)c2ccc(CS(=O)(=O)Cc3ccccc3Cl)o2)cc1OCC	-91%	0%	-6	·	·	·
COc1cc(C(=O)NCc2nnc(SCC(=O)N3CCCc4ccccc43)o2)cc(OC)c1OC	i	-37%	0	0%	-20%	4
COc1cccc(/C(C)=N/NC(=O)c2ccc(N(C)C)cc2)c1	i	13%	-9	-1%	4.5µM*	0
CCCCCCOC(=O)C(C#N)c1nc2ccccc2nc1N1CCN(CC)CC1 (stereo not given)	i	-11%	1	0%	-42%	-59*
Cc1cc(C)n(-c2cc(N3CCN(S(=O)(=O)c4ccc5ccccc5c4)CC3)ccc2[N+](=O)[O-])n1	i	-48%	1	0%	-16%	-55*
CC1CN(CCOCCSc2ccccc2)CC(C)O1 (stereo not given)	i	23%	-4	0%	-7%	-67*
COC(=O)c1ccc(CNc2ccc(C(C)=O)cc2)cc1	-18%	·	12	·	64%	6
CCC(c1nnnn1Cc1ccccc1)N(Cc1ccccc1)Cc1cc2cc(C)ccc2[nH]c1=O (stereo not given)	·	?	·	·	-57%	·
CC1=C(C(=O)Nc2ccc(C(=O)NCCCN3CCCCC3)cc2)SCCO1	i	-8%[56.9 µM]	1	0%	12%	0

Source: PubChem BioAssay
